# Results filed as inconclusive are left out. Calls of active or inactive are those of the source. How the source made its calls: active means hit-call score of the fitted dose curve at least 0.9, where 1 is the maximum; inconclusive means response in the unintended direction; inactive means score below 0.9.
# Target: human Thyroid Receptor alpha (THRa1), THRA (gene 7067) (UniProt P10827)
# Assay: ATG_THRa1_TRANS: Attagene TRANS-FACTORIAL HepG2 Assay for human Thyroid Receptor alpha (THRa1) (AID 2283014)
# Method in brief: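 Reporter transcript induction, read by capillary electrophoresis of 6-FAM-labelled RT-PCR products, reflects activity of a transfected THRa1-Gal4 fusion in HepG2 liver cells. Cells were dosed for 24 h; activity was fitted in the positive direction against DMSO.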
# human Thyroid Receptor alpha (THRa1), THRA (gene 7067), sequence (P10827 whole entry, looked up): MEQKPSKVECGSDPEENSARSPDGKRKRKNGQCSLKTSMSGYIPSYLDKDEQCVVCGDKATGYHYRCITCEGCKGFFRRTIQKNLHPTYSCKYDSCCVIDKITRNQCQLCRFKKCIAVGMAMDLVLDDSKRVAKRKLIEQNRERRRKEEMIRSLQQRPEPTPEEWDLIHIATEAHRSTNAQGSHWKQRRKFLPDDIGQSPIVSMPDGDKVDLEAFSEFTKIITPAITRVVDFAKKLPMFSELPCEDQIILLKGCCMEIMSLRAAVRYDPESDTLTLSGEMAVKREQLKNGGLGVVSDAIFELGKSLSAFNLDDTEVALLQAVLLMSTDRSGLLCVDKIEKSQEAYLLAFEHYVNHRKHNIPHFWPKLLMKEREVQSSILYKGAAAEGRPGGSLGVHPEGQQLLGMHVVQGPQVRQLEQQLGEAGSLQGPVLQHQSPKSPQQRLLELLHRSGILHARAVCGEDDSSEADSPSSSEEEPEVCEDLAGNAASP
row,SMILES,outcome
1,CO[Si](C)(C)OC,inactive
2,CCCCNS(=O)(=O)c1ccc(C)cc1,inactive
3,CCC(C)C(=O)OCCc1ccccc1 (stereo not given),inactive
4,CCCCOCCOCCOC(C)=O,inactive
5,CCCCNC(=S)NCCCC,inactive
6,CCOC(=O)c1ccccc1C,inactive
7,CCCCCCCCCCCCCc1ccccc1,inactive
8,CC(=O)CCC=C(C)C,inactive
9,CCCCC(CC)COS(=O)(=O)O (stereo not given),inactive
10,CCCCCCCCCCCCC,inactive
11,Cc1noc(NS(=O)(=O)c2ccc(N)cc2)c1C,inactive
12,CC(=O)CCC1=C(C)CCCC1(C)C,inactive
13,CCCC/C=C/C=C\C=O,inactive
14,CCCCCCCCCCCCc1ccc(O)cc1,inactive
15,Cc1cc(=O)[nH]c(=O)[nH]1,inactive
16,C=C[Si](OCCOC)(OCCOC)OCCOC,inactive
17,O=C(Cl)c1ccc(C(=O)Cl)cc1,inactive
18,CCc1occc(=O)c1O,inactive
19,C[Si]1(C)O[Si](C)(C)O[Si](C)(C)O[Si](C)(C)O[Si](C)(C)O1,inactive
20,C=Cc1cccc(C)c1,inactive

# Reference: PubChem BioAssay (EPA / NIEHS)
